We go through 8 compounds from ChEMBL document CHEMBL3988442, “University of Dundee, Small-Polar-MMV Screening Library” (2021).

What all share (parameters): scale not given: direction of the effect not stated beside the values
For assay [1], the target named is Protein translocase subunit SecA (Escherichia coli (strain K12)) (UniProt P10408). In words: Assay to Identify E. coli SecA ATPase Inhibitors. The assay is classed as functional. To be noted: 30 µM.
In assay [2] the target is T1, Ubiquitin-activating enzyme e1, putative (Leishmania donovani (strain BPK282A1)) (UniProt E9BSI1).
T1 sequence (whole entry): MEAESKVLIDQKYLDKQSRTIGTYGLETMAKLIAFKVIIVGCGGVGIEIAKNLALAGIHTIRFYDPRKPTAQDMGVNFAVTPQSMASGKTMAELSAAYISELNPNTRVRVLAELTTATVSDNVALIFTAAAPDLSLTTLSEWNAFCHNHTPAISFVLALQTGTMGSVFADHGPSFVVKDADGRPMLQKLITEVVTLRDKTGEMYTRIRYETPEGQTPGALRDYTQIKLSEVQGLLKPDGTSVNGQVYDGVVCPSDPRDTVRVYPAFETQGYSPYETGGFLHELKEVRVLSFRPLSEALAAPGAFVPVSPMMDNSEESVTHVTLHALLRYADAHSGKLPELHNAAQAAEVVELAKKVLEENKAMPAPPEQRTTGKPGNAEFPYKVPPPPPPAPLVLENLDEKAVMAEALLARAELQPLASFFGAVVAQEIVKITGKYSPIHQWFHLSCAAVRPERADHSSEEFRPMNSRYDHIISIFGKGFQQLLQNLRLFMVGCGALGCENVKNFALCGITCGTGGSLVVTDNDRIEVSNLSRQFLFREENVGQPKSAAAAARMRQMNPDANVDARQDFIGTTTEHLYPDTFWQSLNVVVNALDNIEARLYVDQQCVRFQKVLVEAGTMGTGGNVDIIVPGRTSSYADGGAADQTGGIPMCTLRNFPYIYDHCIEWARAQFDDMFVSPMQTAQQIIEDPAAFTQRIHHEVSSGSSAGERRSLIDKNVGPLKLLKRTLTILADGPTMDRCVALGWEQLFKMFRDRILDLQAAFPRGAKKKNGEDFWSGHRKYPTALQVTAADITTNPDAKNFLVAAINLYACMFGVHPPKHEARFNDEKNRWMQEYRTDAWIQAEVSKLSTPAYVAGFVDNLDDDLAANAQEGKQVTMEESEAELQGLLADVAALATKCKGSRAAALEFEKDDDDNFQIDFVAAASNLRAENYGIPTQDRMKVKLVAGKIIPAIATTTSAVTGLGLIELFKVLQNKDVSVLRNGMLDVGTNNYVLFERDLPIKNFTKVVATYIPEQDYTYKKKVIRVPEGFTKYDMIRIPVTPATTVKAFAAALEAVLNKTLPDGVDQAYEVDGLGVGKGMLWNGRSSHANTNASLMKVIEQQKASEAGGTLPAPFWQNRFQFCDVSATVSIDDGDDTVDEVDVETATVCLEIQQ
In words: Leishmania donovani Ubiquitin Activating Enzyme (LdE1). The assay is classed as functional. To be noted: 30 µM.

The target in assay [3] is AMP-activated protein kinase, AMPK (Homo sapiens) (UniProt P54646+O43741+P54619+Q9UGJ0+Q9Y478+Q13131+Q9UGI9). Briefly: AMP-dependent Kinase enzyme assay. An in vitro enzyme assay that detects ADP turnover that is directly proportional to AMPK activity. This uses naive AMPK that is activated during the assay with MK-8722. The assay is classed as functional. The conditions noted are these: 30 µM.

Assay [4] has as its target Sialic acid-binding Ig-like lectin 9 (Homo sapiens) (UniProt Q9Y336). Briefly: Hs-Siglec9 ALPHAscreen SOP 20170721. To be noted: 10 µM. Background: Alpha assays give light when donor and acceptor beads are brought close together.
For assay [5], the system named is Trypanosoma cruzi. Briefly: Trypanosoma cruzi phosphomannomutase and mannose-1-phosphate guanylyltransferase assay. In kind it is functional. To be noted: 10 µM.
In assay [6] the target is T2, Arginase-2, mitochondrial (Homo sapiens) (UniProt P78540).
T2 sequence (whole entry): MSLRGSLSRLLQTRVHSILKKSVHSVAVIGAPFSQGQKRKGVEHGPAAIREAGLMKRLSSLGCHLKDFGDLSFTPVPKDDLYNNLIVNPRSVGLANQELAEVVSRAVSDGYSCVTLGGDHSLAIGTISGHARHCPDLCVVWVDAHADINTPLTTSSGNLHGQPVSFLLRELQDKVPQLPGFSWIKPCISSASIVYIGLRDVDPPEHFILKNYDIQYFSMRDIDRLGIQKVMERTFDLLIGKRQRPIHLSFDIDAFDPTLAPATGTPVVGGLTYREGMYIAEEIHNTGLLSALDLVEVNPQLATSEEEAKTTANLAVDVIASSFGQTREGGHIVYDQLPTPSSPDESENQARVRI
Briefly: in vitro enzyme assay to detect the production of urea directly proportional to the activity of Arginase II. Further: in the data most compounds retested in dose-response had high values. In kind it is functional.

In assay [7] the target is T3, Proteasome subunit beta (Trypanosoma cruzi) (UniProt O96673).
T3 sequence (whole entry): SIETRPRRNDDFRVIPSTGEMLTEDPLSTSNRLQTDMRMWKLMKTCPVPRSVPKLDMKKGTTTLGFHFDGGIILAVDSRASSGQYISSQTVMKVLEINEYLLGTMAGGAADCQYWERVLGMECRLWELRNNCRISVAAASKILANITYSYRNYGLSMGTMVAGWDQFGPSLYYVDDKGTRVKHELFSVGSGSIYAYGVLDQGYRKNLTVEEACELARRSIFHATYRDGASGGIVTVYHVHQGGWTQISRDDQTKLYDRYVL
Briefly: Trypanosoma cruzi proteasome chymotrypsin-like activity (TcProtChymo) assay. Further: in the data most compounds retested in dose-response had high values. In kind it is functional. To be noted: 9.37 µM.

For assay [8], the species on record is Homo sapiens. Briefly: To identify inhibition of the IFN signalling (Jak-Stat) pathway via expression of an eGFP reporter gene under the control of an IFN-stimulated response element (ISRE) containing MxA promoter. In kind it is functional. To be noted: 30 µM. (A reporter such as luciferase makes a cellular process visible.)
Assay [9] addresses T4, Tyrosyl-tRNA synthetase, putative (Trypanosoma cruzi (strain CL Brener)) (UniProt Q4DSP6).
T4 sequence (whole entry): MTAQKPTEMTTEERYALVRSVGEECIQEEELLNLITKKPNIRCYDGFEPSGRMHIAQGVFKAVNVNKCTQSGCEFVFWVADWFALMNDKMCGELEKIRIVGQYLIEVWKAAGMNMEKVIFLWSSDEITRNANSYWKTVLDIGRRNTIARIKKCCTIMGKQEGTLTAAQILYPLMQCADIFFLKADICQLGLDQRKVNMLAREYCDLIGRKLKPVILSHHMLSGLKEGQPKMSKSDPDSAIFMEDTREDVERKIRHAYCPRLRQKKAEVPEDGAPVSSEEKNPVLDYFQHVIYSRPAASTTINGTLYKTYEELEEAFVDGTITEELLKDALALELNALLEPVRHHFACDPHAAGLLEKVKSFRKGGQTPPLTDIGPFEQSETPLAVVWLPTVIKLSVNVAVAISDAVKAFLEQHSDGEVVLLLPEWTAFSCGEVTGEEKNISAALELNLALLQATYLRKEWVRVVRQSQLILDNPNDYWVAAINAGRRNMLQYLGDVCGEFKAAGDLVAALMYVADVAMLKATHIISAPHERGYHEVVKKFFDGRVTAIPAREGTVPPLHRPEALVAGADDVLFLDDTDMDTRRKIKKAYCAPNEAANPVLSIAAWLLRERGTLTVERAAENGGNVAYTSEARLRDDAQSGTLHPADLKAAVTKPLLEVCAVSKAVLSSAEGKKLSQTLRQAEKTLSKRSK
In words: Trypanosoma cruzi tyrosyl tRNA synthetase (TcYRS) _High Tyrosine SOP. Further: in the data most compounds retested in dose-response had high values. The conditions noted are these: 30 µM. The assay is classed as functional.

For assay [10], the target named is T4, Tyrosyl-tRNA synthetase, putative (Trypanosoma cruzi (strain CL Brener)). Briefly: Trypanosoma cruzi tyrosyl tRNA synthetase (TcYRS) SOP. The assay is classed as functional. The conditions noted are these: 30 µM.
In assay [11] the target is Chromo domain-containing protein 1 (Saccharomyces cerevisiae (strain ATCC 204508 / S288c) (Baker's yeast)) (UniProt P32657). In words: ScCHD-1 Enzyme Inhibition Assay. Further: in the data most compounds retested in dose-response had high values. In kind it is functional. The conditions noted are these: 30 µM.
Chain of Chromo domain-containing protein 1 (Saccharomyces cerevisiae (strain ATCC 204508 / S288c) (Baker's yeast)) (P32657 whole entry, the tested form may be a part): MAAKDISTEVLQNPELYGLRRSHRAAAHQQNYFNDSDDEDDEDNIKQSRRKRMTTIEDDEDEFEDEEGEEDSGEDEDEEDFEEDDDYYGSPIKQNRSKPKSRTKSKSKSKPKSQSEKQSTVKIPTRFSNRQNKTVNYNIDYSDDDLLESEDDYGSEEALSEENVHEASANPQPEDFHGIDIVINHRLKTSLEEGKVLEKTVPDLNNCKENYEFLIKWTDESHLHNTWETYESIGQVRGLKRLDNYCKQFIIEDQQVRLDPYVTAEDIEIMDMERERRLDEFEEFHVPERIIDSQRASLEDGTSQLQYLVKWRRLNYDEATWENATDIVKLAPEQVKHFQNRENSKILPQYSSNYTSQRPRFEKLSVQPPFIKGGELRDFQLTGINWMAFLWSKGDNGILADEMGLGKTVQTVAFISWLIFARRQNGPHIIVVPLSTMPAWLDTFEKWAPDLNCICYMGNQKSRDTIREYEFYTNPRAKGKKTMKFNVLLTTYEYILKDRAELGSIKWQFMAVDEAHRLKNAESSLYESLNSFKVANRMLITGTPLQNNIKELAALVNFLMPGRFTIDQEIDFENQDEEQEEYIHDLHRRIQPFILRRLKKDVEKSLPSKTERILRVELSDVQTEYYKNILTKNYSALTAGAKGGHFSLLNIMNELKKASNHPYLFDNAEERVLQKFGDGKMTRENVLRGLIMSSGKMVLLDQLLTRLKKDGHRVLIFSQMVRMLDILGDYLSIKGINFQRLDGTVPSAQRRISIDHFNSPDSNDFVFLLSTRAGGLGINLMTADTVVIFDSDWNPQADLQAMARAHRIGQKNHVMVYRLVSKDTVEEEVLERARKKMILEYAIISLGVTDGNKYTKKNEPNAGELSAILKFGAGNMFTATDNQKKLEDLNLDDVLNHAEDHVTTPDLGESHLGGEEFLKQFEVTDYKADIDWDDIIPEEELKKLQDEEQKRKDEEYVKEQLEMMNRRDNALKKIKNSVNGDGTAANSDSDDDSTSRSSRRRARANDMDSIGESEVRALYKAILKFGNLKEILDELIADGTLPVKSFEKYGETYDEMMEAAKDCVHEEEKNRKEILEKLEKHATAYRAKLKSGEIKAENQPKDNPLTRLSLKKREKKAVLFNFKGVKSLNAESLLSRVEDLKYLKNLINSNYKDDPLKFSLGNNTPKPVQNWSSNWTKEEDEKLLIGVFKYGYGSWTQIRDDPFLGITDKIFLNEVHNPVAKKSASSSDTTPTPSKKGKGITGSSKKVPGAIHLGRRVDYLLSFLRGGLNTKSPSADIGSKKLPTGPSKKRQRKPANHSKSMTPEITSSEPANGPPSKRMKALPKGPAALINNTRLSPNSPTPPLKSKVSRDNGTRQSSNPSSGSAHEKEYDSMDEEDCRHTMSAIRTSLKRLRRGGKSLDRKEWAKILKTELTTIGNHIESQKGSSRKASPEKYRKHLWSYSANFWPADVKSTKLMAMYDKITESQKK
For assay [12], the system named is N/A. Briefly: Trypanosoma cruzi proteasome luciferase counter-screen. To be noted: 9.37 µM. In kind it is functional. On the technique in general: The purpose of a counterscreen is to sort out artefacts and off-target activity.

The structures appear in SMILES notation. Where “and” joins values, the source holds several entries; their conditions need not be identical. Equal entries are not always repeated. For part of these data: Potency and affinity values are given separately.

Chain of Sialic acid-binding Ig-like lectin 9 (Homo sapiens) (Q9Y336 whole entry): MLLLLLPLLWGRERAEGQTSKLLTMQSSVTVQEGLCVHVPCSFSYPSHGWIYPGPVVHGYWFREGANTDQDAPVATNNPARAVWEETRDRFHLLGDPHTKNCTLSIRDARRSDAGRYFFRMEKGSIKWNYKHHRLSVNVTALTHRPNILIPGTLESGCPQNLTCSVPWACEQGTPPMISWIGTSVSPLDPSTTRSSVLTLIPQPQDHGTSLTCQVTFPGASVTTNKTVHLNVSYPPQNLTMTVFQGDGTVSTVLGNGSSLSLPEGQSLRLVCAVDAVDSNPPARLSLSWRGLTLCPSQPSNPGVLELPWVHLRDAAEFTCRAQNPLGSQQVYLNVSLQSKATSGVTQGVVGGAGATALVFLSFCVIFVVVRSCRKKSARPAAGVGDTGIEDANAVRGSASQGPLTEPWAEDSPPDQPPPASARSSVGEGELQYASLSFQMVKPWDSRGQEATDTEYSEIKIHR
Chain of Protein translocase subunit SecA (Escherichia coli (strain K12)) (P10408 whole entry): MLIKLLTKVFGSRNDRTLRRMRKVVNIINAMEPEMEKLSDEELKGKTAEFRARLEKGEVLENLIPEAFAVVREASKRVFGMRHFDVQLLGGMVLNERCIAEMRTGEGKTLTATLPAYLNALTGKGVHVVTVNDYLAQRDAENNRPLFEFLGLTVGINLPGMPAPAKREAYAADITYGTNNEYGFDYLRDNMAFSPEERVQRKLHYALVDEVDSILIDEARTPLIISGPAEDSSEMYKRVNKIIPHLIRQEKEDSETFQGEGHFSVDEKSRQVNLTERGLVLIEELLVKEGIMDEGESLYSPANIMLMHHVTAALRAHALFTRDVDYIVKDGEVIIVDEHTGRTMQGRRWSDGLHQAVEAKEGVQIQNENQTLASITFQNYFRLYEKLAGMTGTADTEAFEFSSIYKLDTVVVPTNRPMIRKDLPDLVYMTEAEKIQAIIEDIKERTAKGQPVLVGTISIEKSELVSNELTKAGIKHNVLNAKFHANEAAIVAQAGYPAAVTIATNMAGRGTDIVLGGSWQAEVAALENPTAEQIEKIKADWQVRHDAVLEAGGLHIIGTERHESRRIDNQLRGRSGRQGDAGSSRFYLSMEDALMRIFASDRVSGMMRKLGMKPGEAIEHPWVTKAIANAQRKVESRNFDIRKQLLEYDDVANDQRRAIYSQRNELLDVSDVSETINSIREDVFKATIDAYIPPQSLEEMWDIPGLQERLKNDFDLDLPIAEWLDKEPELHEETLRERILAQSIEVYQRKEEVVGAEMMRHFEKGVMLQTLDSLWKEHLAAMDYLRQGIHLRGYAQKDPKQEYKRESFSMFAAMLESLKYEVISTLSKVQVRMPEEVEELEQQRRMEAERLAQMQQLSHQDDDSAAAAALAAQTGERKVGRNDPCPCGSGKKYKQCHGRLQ

As for `Cn1cc(CC2CCN(C(=O)NCCc3cccc(O)c3)C2)cn1` (stereo unspecified), the Percent Effect in assay [1] was -1.93%; in [2] it was 0%; in [3] it was 11.8%; in assay [4] it was 1.28%; in assay [5], -3.8%; in [6] (30 µM), 5.95%. Further, the Percent Effect was -2.37% in assay [6] (33.3 µM); 11% in assay [7]; -12% in assay [8]; 5.32% in [9]; 7.79% in [10]; -2.6% in [11].
As to `Cc1cnn(CC2CN(c3cnc4ccccc4n3)CCO2)c1` (stereo unspecified), the Percent Effect was -8.32% in assay [1]; 15.2% in assay [2]; 2.77% in assay [3]; 14.7% in assay [4]; 12% in assay [5]; -4.56% in [6] (33.3 µM). The Percent Effect in assay [7] is 38.1% and 39.2% and 44.7%; in assay [12], 20.3% and 14.5%; in assay [8], 14.6%; in assay [9], 4.43%; in assay [10] it was 21.5%; in [11], -12.5%.
With `COc1cccc(-c2nc(C)c(C(=O)NC(CO)CCSC)s2)c1` (stereo unspecified), the Percent Effect in assay [1] was -3.43%; in assay [2], 1.33%; in assay [3] it was 7.43%; in assay [4] it was 6.12%; in assay [5], -2.36%; in assay [6] (33.3 µM) it was -11.4%. Also, the Percent Effect in assay [7] was 30.1% and 33.3% and 30.7%; in [12] it was 26.5% and 29.5%; in assay [8], 15.6%; in assay [9] it was 4.23%; in assay [10], 7.69%; in [11] it was -7.42%.
With `COc1ccc(-c2nc(CN3CC(n4nc(C)cc4C)C3)no2)cc1`, the Percent Effect in [1] was -4.78%; in assay [2], -5.2%; in assay [3] it was 0.251%; in assay [4], -0.396%; in [5] it was -6.79%; in assay [6] (30 µM), 2.7%. In addition, the Percent Effect in assay [6] (33.3 µM) worked out at 17.9%; in assay [7], 14.5%; in assay [8], 15.2%; in [9], 2.15%; in assay [10], 1.24%; in assay [11], 1.8%.
`CCC(C(=O)NCc1ccncc1)N(c1ccc(OC)cc1)S(C)(=O)=O` (stereo unspecified): the Percent Effect in [1] is -4.48%; in assay [2] it was 2.67%; in assay [3], -7.64%; in assay [4] it was 14%; in [5], 4.97%; in assay [6] (30 µM), 2.7%. The Percent Effect in assay [6] (33.3 µM) is 3.65%; in assay [7], 2.27%; in [8] it was 6.36%; in [9], 4.92%; in assay [10], 8.64%; in [11] it was -13.6%.
Turning to `Cc1ccc(CN(C)C(=O)CN2CC(n3cccn3)C2)o1`, the Percent Effect in [1] was -6.67%; in assay [2], 2.63%; in [3], 17.5%; in assay [4], -1.07%; in [5], -1.46%; in [6] (33.3 µM), -4.73%. The Percent Effect in [7] is 23.1% and 34.2% and 27.3%; in assay [12], 20.4% and 19.7%; in assay [8], 22.7%; in [9], -2.13%; in assay [10] it was -2.6%; in assay [11], -1.83%.
As to `COc1c(CNC2CCc3c(Cl)cccc32)c(C)nn1C` (stereo unspecified), the Percent Effect is -3.04% in assay [1]; 8% in assay [2]; -13.3% in assay [3]; 15.4% in assay [4]; 7.89% in assay [5]; 1.62% in assay [6] (30 µM). Besides, the Percent Effect in assay [6] (33.3 µM) worked out at 14.1%; in [7], 16.2%; in assay [8], 53.8%; in assay [9] it was 4.92%; in assay [10], 16.1%; in assay [11], 108%.
As to `O=C(NC1CCC1)[C@@H]1CCO[C@@H]2CCN(CCc3ccccc3)C[C@H]21`, the Percent Effect was -2.5% in [1]; 16.2% in assay [2]; -6.69% in [3]; -3.15% in assay [4]; 4.3% in [5]; 8.11% in assay [6] (30 µM). The Percent Effect in [6] (33.3 µM) is 14.6%; in assay [7] it was 22.7%; in assay [8] it was 12%; in assay [9], 8.91%; in assay [10] it was 18.3%; in [11], -3.4%.
